Data reported in PubChem BioAssay (NCI).
The panel holds about 83,000 compounds, 20% with a hit somewhere; the sample as a whole holds those more often.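 In brief: 96-well plates, 48 h treatment, single concentration, percent growth endpoint.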 A number with no mark means an inactive call. Calls of active or inactive are those of the source. How the source made its calls: active means growth percent below 10; inactive means the rest.

The compounds below were run on SF-295 CNS (assay: NCI-60 one-dose screen, 48 h (100 = growth as untreated, 0 = no growth, -100 = all killed)). Conditions: 10 µM unless noted.

| Compound | growth |
| --- | --- |
| CN(C(=O)CN1C(=O)/C(=C/c2ccco2)SC1=S)C1CCS(=O)(=O)C1 (centres undefined) | 104% |
| O=C(c1ccc(Cl)cc1)C1[C@H](c2ccccc2Cl)[C@@H](c2ccccc2)NC12C(=O)Nc1ccccc12 (some centres undefined) | -72.3% (active) |
| Cc1ccc(Nc2nnc(-c3c[nH]c4ccccc34)o2)c(C)c1 | 9.91% (active) |
| Cc1ccccc1NC(=O)c1cccc(NC(=O)CCl)c1 | 38.4% |
| Clc1ccc(CNc2nc(SCCN3CCOCC3)nc3c2cnn3CC(Cl)c2ccc(Br)cc2)cc1 (centres undefined) | 14.3% |
| CCc1ccc(SC2c3cc(OC)ccc3Oc3nc(N)c(C#N)c(N)c32)cc1 (centres undefined) | -58.8% (active) |
| O=C(N/N=C/c1ccc(B(O)O)s1)c1[nH]c2ccc(Br)cc2c1-c1ccccc1 | -98.1% (active) |
| CCN1C(=O)N(CC)C2NNC(Sc3c(C(=O)O)c4ccccc4n(CC(C)C)c3=O)=NC21 (centres undefined) | -14.8% (active) |
| COc1ccc(/C=C/c2nc3ccccc3c(=O)n2CC(=O)Nc2ccccc2)cc1 | 12.5% |
| COc1ccc2[nH]c(=O)c(CSc3ccccc3Nc3nccc(-c4ccc5c(c4)OCO5)n3)cc2c1 | 104% |
| Cc1ccc(Cl)cc1NC(=O)N/C(N)=N/c1nc2ccccc2s1 | -49.6% (active) |
| COc1ccc(OC)c(Cn2cc(C#N)c(N)c2C(=O)c2ccc(Br)cc2)c1 | 39.1% |
| Cc1ccc(-c2cc(-c3ccccc3)[nH]c(=O)c2C#N)cc1 | 90.4% |
| Cc1ccc(C(C(=O)NC2CCCCC2)N(Cc2ccccc2Cl)C(=O)c2ccc(CN3CCOCC3)o2)o1 (centres undefined) | 91.8% |
